# Screens deposited in PubChem by National Center for Advancing Translational Sciences (NCATS).
# HPGD block = HPGD (human) dehydrogenase inhibition; purified HPGD, NADH fluorescence kinetic, PGE2 substrate; AID 894; 4.3% of 150,000 active; Potency, µM, hits mostly inhibitors; P15428
# Target sequence (P15428 whole entry, looked up): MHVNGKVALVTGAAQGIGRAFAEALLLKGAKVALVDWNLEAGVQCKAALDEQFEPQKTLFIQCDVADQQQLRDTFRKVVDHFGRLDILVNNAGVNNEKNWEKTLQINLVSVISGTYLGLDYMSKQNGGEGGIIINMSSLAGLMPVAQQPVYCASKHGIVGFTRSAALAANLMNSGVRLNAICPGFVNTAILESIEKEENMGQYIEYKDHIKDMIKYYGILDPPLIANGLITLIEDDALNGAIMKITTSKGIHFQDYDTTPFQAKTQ
#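 20 nM HPGD preincubated 15 min at room temperature with compound in 50 mM Tris-HCl pH 8, 0.01% Tween 20. Started with 1 mM NAD+ and 30 uM prostaglandin E2; NADH fluorescence (360/450 nm) read 5 times over 30-s intervals, last minus first.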
# IMPase inh = cell-permeable inhibitors of inositol monophosphatase (IMPase). P97697. CHO-M1 cells, IP1 accumulation, HTRF TR-FRET ratio. inhibition (IP1 accumulation), % at 46.1 µM. 120,000 tested, under 10 active; active means well fitted curve in the direction sought with a large enough effect in the signal ratio, not every such curve was filed as active; inconclusive means small, poorly fitted or top-dose-only effect, or a change in a side signal; inactive means no such curve, though single readings can be large or run the other way; the % refers to the signal ratio;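 further: cells stimulated with carbachol in lithium chloride buffer; higher means more IMPase inhibition seen as more IP1 and lower FRET ratio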
#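 CHO-M1, 2000 cells/well, cultured 16–30 h; cpd up to 46 uM; carbachol (50 uM solution, stimulation buffer w/ 50 mM LiCl, pH 7.4), 30 min 37C; IP-One TR-FRET, 10 min RT; Ex 320/Em 665, 620; Hill-fit AC50.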
# ALDH1A1 block = ALDH1A1 (human) enzyme inhibition; P00352; Purified ALDH1A1, NADH fluorescence, propionaldehyde substrate; Potency, µM (doses to about 75.3 µM), hits mostly inhibitors; 7.3% of 220,000 active
# A number is an active result; 0 = inactive; ? = inconclusive; - = no result given; [ ] = dose if it differs, or a comment. Sampled rows, rich in hits. Any-hit rate of the full collection: about 9%. Unless noted, the call rests on the fitted dose curve; in most records, active means well fitted inhibition curve with a large enough effect (not every such curve was filed as active); inconclusive means small, poorly fitted or top-dose-only effect, or another doubt; inactive means no such curve, though single readings can be large or run the other way.
SMILES,HPGD block,IMPase inh,ALDH1A1 block
CC(=O)Nc1ccc(SCC(=O)c2cc(C)n(CC(F)(F)F)c2C)cc1,0,0,20µM
CC1=CC(=O)N(c2cccc(C(F)(F)F)c2)C1c1ccc(Cl)cc1 (stereo unspecified),0,0,0
Cc1cc(Cl)c(S(=O)(=O)N/N=C/c2ccc3c(c2)OCO3)c(Cl)c1,0,0,11.2µM
CCC(=O)c1ccc(OCC(=O)c2ccc3c(c2)NC(=O)CO3)cc1,-,-,0
O=C(CSc1n[nH]c(-c2ccccc2Cl)n1)NCc1cccc(C(=O)O)c1,-,-,0
O=C(NCc1ccccc1)C1=C[C@@H](C2CC2)C[C@@H](OCc2ccc(CO)cc2)O1,-,-,11µM
O=S(=O)(Nc1ccc2cn[nH]c2c1)c1ccc(Cl)s1,-,-,0
O=c1c(-c2cccc(F)c2)nc2cncnc2n1Cc1ccccc1,0,-,0
CCCOc1ccc(C(=O)Nc2c(C(=O)c3ccc(C)cc3)oc3ccccc23)cc1,-,0,-
N#C/C(=C/c1ccc(N2CCCCC2)o1)C(=O)Nc1ccc(Cl)cc1,0,0,0
O=C(Nc1nnc(COc2ccc(F)cc2)s1)c1cccs1,0,0,0
Cc1ccc(O)c(-c2cc(-c3cccc(F)c3)n[nH]2)c1,15.8µM,0,0
CC1(C)OC(=O)C(=CNc2cccc(O)c2)C(=O)O1,0,0,?
Cc1ccc(OCCOCCn2c(-c3ccc(Cl)cc3)nc3ccccc3c2=O)cc1,-,0,-
CC(C)N1CCC(NC(=O)Nc2ccc3c(c2)OCO3)CC1,-,-,0
CCOC(=O)C1=C(C)NC(=S)NC1c1ccc(-c2cccc(Cl)c2C)o1 (stereo unspecified),0,0,0.891µM
COC(=O)C1=C(C)NC(=S)NC1c1ccc(-c2ccccc2C(=O)OC)o1 (stereo unspecified),-,-,15.8µM
COc1ccc(NC(=O)c2sc3nc(Cc4ccccc4)cc(C(F)(F)F)c3c2N)cc1OC,0,-,0
CC(NC(=O)C1CCC1)c1ccc(Br)cc1 (stereo unspecified),0,-,0
COc1ccccc1CN1CC[C@@]2(CCCN(C(=O)c3c(C)noc3C)C2)C1,0,-,0
Cc1cccc(NC(=O)c2ccc(C3SCC(=O)N3CCc3ccccc3)cc2)c1C (stereo unspecified),0,0,?
N#Cc1nc(Cc2ccccc2)oc1NCc1ccccc1,14.1µM,0,0
COc1ccc(C2C(C(=O)N3CCCCC3)CC(=O)N2c2ccc(OC)cc2)cc1 (stereo unspecified),0,0,14.1µM
Clc1ccccc1CN1CCN(/N=C/C=C\c2ccco2)CC1,-,-,3.2µM
CCC(C)CCCCC(=O)N[C@@H](CCN)C(=O)N[C@H](C(=O)N[C@@H](CCN)C(=O)N[C@H]1CCNC(=O)C([C@@H](C)O)NC(=O)[C@@H](CCN)NC(=O)[C@H](CCN)NC(=O)[C@H](CC(C)C)NC(=O)[C@@H](CC(C)C)NC(=O)[C@H](CCN)NC1=O)[C@@H](C)O (stereo partly specified),0,-,0
SMILES,HPGD block,IMPase inh,ALDH1A1 block
CCCOC(=O)c1cccc(Nc2nc(C(=O)OCC)nc3ccccc23)c1,-,0,-
COc1ccc(-c2nc3cnc(Nc4cccc(OC)c4)nc3n(C3CC3)c2=O)cc1,-,-,0
O=C(CSc1nncs1)Nc1ccc(S(=O)(=O)N2CCCC2)cc1,-,-,0
CCC1CCC(C(=O)NNC(=O)OC)CC1 (stereo unspecified),0,-,0
C(#Cc1ccccc1)C[N+]1(CC#Cc2ccccc2)CCCCC1,-,-,0
CC1(C)Cc2c(sc3[nH]c(=S)[nH]c(=O)c23)CO1,-,-,7.9µM
CC(=O)N/C(=C/c1ccc2c(c1)OCO2)C(=O)NCCO,0,-,0
COCCn1c(SCC(=O)N2CCCc3ccccc32)nnc1-c1ccco1,0,0,0
Cc1onc(-c2ccccc2)c1C(=O)Nc1ccc(-c2nnc3n2CCCCC3)cc1,7.1µM,0,0
CN(C)c1cccc(C(=O)n2cc(C(=O)c3cc(F)ccc3O)cn2)c1,0,0,4.47µM
CCCC1(C)NC(=O)c2ccccc2O1 (stereo unspecified),-,-,0
CC1(C)OC(=O)C(=NNc2ccc(Br)cc2)C(=O)O1,0,-,13µM
CCOC(=O)c1oc2ccccc2c1CN1CCN(c2ccccc2)CC1,0,0,0
CN(C)c1ccc(C=Nc2ccc(N(C)C)cc2)cc1,0,0,2.24µM
CC(=O)c1cccc(CN2CCCC(C(=O)c3ccc4c(c3)OCO4)C2)c1 (stereo unspecified),-,-,28µM
O=C(NNS(=O)(=O)c1ccccc1[N+](=O)[O-])c1ccc(F)cc1,-,-,0
COCCOC(=O)C1=C(C)NC(=O)N(C(C)=O)C1c1ccc(Cl)cc1 (stereo unspecified),0,0,0
CCOC(=O)c1nnn(-c2nonc2N)c1CN(C)Cc1ccccc1,0,0,?
CCOc1ccc(NC(=O)Nc2cccnc2)cc1,-,-,0
N#Cc1ccccc1Sc1ccccc1C(=O)OCC(=O)NC12CC3CC(CC(C3)C1)C2,12.6µM,-,0
Cc1sc(NC(=O)c2ccco2)c(CN2CCN(Cc3ccccc3)CC2)c1C,-,-,28.2µM
CC(=O)C1=C(C)NC(SCC(N)=O)=C(C#N)C1c1sccc1C (stereo unspecified),?,0,?
CCN(CC)S(=O)(=O)c1ccc(-c2nnc(SC)o2)cc1,0,0,?
